Compound activity (PubChem BioAssay)
Compounds with a hit are over-represented: about 2.4% of the library has one in this group of screens.
Cruzain Triton: qHTS Assay for Promiscuous and Specific Inhibitors of Cruzain (with detergent); Cruzipain (Trypanosoma cruzi), P25779; purified cruzain, Z-FR-AMC fluorescence, 0.01% Triton; Potency, µM, for inactives: max response, negative = inhibition, actives largely listed as inhibitors; AID 1478, 2009; hit rate 0.43% among 200,000;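 also: plate controls were neutral wells for no effect and buffer without enzyme for full effect; nearly all actives have a fitted effect of over 40% in size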
Target sequence (P25779 123-467 limits assumed): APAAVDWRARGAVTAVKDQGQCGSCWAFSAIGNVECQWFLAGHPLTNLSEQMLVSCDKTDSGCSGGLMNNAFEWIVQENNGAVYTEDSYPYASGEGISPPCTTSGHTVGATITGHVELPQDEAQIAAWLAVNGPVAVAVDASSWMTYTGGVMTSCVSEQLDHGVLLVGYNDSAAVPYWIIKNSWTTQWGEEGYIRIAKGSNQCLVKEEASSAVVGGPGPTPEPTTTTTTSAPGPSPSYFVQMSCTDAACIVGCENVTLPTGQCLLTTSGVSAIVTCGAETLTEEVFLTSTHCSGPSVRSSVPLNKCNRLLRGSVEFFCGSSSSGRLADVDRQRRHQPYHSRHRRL
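Detergent-containing run (0.01% Triton X-100) in acetate buffer pH 5.5 with 5 mM DTT: enzyme at 1.5 nM final, 15 min compound preincubation at room temperature, then 2 uM Z-FR-AMC substrate. Activity taken as 60 s fluorescence increase at 360/450 nm.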
Cruzain inh noDet: qHTS Assay for Promiscuous and Specific Inhibitors of Cruzain (without detergent); hit rate 2.3% among 200,000; Potency, µM, for the others: max response, negative = inhibition, usual class: inhibitors; purified cruzain, Z-FR-AMC fluorescence, no detergent;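 also: plate controls were enzyme without inhibitor for no effect and buffer without enzyme for full effect; nearly all actives have a fitted effect of over 40% in size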
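Purified cruzain at 1.5 nM, pre-incubated 15 min with compound at room temperature in 100 mM sodium acetate pH 5.5, 5 mM DTT, 0.00005% Triton X-100. Reaction started with 2 uM Z-FR-AMC; AMC fluorescence increase over 60 s gives rate.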
The depositor's hits bear a star; ? = inconclusive. Calls follow the shape of the dose curve; as a rule, active = well fitted curve in the direction sought with a large enough effect; inconclusive = small, poorly fitted or top-dose-only effect, or another doubt; inactive = no such curve, though single readings can be large; an effect the other way counts as inactive or inconclusive. Potency is read from the fitted curve at half-maximal effect.

SMILES	Cruzain Triton	Cruzain inh noDet
CCc1cccc(-n2c(=O)c3cccnc3n2CC(=O)NCc2ccccc2Cl)c1	0%	4%
COc1ccc(C2CC(=O)Nc3c2c(C)nn3-c2nncc(-c3ccc(C)cc3)n2)c(OC)c1OC (stereo not drawn)	9%	-14%
COc1ccc2[nH]cc(CCNc3ncnc4ccc(-c5ccc6c(c5)OCO6)cc34)c2c1	0%	32µM*
Cc1ccc(-c2csc3ncnc(SCC(=O)NCc4ccc5c(c4)OCO5)c23)cc1	-1%	25µM*
Cc1ccc(CN2CCN(Cc3ccc(C)o3)[C@@H](C)C2)o1	1%	-1%
O=c1c(-c2ccccc2)nc2cnc(N3CCOCC3)nc2n1CCc1ccccc1	3%	5%
NNC(=O)c1ccc[n+](CCc2ccccc2)c1	3%	-5%
Cc1ccc(C)c(CN2C(=O)c3ccccc3S(=O)(=O)c3ccc(C(=O)N4CCc5ccccc54)cc32)c1	-1%	32µM*
CN(C)S(=O)(=O)c1ccc(C(=O)Nc2nc(-c3cc4ccccc4o3)cs2)cc1	-7%	?
S=C(Nc1ccccc1)Nc1nc2ccccc2n1CCOc1ccc(Br)cc1	3%	7.9µM*
Cc1cc(C(=O)CSc2nnc(N)s2)c(C)n1CCc1ccc(F)cc1	3%	16µM*
Cc1cc(-c2nnc(SCC(=O)c3ccc(Cl)cc3)o2)no1	-4%	25µM*
CCc1ccccc1NC(=O)C(CC)Sc1nc2cc3c(cc2c(=O)n1Cc1ccco1)OCO3 (stereo not drawn)	8%	3%
Cc1ccc(-n2nc(C)c(C3C(C#N)=C(N)Oc4c3c(=O)oc3ccccc43)c2Cl)cc1 (stereo not drawn)	0%	20µM*
COCCNS(=O)(=O)c1ccc(SC)cc1	0%	-3%
CC(C)CN1CCCC2(CCN(C(=O)c3cccc(F)c3)CC2)C1	4%	5%
O=C(NCc1ccc2c(c1)CCN2C(=O)c1ccncc1)c1ccccc1F	0%	-4%
CC/C=C\C[C@H](O)/C=C/C=C\C/C=C\C/C=C\CCCC(=O)O	4%	-6%
COc1cccc(NC(=O)/C(C#N)=C/c2c(C)n(Cc3ccccc3)c3ccccc23)c1	-3%	7.9µM*
O=S(=O)(NCc1nc2cccnc2n1Cc1ccc(F)cc1)c1ccc(Cl)s1	-4%	-10%
O=C(COC(=O)[C@H](Cc1c[nH]c2ccccc12)NC(=O)c1ccc(Cl)cc1)Nc1ccc2c(c1)OCO2	3.5µM*	20µM*
O=C1NC(=O)C(=Cc2cn(CCOc3ccc4c(c3)OCO4)c3ccccc23)C(=O)N1	0%	?
CCOc1ccccc1NC(=O)CN(C)S(=O)(=O)c1ccc2nc(C)sc2c1	-6%	?
Cc1cc(C(=O)CN2C(=O)NC(c3ccccc3)(c3ccccc3)C2=O)c(C)n1Cc1ccccc1	-1%	10µM*
COc1ccc(C(=O)Nc2ccc(OC)c(OC)c2)cc1	-3%	-12%
SMILES	Cruzain Triton	Cruzain inh noDet
Cc1ccc(C2=Nc3ccccc3N(CC(=O)NCc3ccccc3Cl)C(=O)C2)cc1C	-10%	25µM*
CCCC1=Nc2cc(C(=O)NCCc3ccc(OCC)cc3)ccc2Sc2ccccc21	-2%	?
CCc1nc2ccc(C(=O)NCCc3ccc(OC)cc3OC)cc2nc1CC	-1%	?
CCc1cccc(NC(=O)CSc2ncc3c(n2)-c2cc(Cl)ccc2N(C)S3(=O)=O)c1	1%	-12%
Cc1nc(Nc2cccc(C(F)(F)F)c2)nc2c1C(=O)CC(C)C2 (stereo not drawn)	5%	16µM*
O=C(COC(=O)C(Cc1c[nH]c2ccccc12)NC(=O)c1ccc(Br)cc1)c1ccc(Cl)cc1 (stereo not drawn)	-1%	?
Cc1cccc(N2CCN(C3=NC(=O)C(Cc4ccccc4)S3)CC2)c1 (stereo not drawn)	?	-3%
O=C(NCc1ccncc1)Nc1cccc(Cl)c1	1%	-2%
O=C(Oc1ccc(N(Cc2cccs2)C2=NS(=O)(=O)c3ccccc32)cc1)c1ccco1	-9%	-29%
CCCCOc1ccc(NC(=O)C(=O)NCCC2=CCCCC2)cc1	3%	10µM*
Cc1nn(Cc2ccccc2Cl)c2sc(C(=O)NC(C)(C)C)cc12	-6%	16%
Cc1oc(-c2ccccc2)nc1Cn1c(=O)cc(-c2ccccc2)c2c(C)nn(C)c21	0%	-9%
Cc1ccc(S(=O)(=O)NNC(=S)NC(=O)c2ccc([N+](=O)[O-])cc2)cc1	?	4µM*
O=C(O)c1c(Cl)c(Cl)c(Cl)c(Cl)c1-c1c2cc(I)c(=O)c(I)c-2oc2c(I)c(O)c(I)cc12	13µM*	-28%
C/C(=N\NC(=O)C(=O)Nc1cccc(Cl)c1)c1ccncc1	1%	1%
CN(C)CS/C(N)=N/[C@H](O)C(Cl)(Cl)Cl	-10%	-6%
Cc1ccc(CNC(=O)/C=C/c2c(Cl)cccc2Cl)cc1	0%	25µM*
Cc1ccc(CNC(=O)CCCCCn2c(=O)c3sccc3n(CC(=O)N3CCCCC3C)c2=O)cc1 (stereo not drawn)	-2%	8%
